We go through four compounds from ChEMBL document CHEMBL1961873, “Compounds: GSK PKIS; Assays: Nanosyn kinase panel” (2012).

Experiment [1] deals with T1, Ephrin type-B receptor 2 (Homo sapiens) (UniProt P29323).
T1 sequence (whole entry): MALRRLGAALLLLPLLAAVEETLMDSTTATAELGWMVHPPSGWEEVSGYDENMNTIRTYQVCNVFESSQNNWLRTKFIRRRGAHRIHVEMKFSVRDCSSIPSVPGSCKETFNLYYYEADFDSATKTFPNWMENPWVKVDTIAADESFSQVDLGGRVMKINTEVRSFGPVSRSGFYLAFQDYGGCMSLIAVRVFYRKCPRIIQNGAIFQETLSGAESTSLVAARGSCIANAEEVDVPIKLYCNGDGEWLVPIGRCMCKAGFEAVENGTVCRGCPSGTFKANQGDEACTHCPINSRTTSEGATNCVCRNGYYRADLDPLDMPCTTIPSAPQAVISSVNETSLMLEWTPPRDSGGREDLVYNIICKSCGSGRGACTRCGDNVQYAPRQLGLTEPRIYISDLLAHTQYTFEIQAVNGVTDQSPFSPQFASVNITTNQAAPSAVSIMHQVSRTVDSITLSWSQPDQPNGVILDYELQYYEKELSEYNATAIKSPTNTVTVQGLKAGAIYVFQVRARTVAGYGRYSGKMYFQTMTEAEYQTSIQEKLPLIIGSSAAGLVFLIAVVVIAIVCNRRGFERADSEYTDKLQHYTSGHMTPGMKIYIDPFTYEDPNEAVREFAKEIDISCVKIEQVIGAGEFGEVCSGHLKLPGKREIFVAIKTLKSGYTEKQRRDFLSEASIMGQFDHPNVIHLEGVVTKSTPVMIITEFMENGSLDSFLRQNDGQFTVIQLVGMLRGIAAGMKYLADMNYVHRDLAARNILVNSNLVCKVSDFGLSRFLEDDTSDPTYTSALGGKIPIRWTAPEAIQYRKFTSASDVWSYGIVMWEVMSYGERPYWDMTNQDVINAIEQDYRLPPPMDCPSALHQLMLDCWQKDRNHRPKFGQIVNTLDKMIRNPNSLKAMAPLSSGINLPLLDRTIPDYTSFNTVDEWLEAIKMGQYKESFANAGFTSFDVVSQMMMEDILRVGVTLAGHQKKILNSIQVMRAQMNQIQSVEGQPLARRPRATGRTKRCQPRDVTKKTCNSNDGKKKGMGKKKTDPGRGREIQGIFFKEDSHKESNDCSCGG
The settings on record: at 1 µM.

Experiment [2] concerns the target T2, Ephrin type-B receptor 3 (Homo sapiens) (UniProt P54753).
T2 sequence (whole entry): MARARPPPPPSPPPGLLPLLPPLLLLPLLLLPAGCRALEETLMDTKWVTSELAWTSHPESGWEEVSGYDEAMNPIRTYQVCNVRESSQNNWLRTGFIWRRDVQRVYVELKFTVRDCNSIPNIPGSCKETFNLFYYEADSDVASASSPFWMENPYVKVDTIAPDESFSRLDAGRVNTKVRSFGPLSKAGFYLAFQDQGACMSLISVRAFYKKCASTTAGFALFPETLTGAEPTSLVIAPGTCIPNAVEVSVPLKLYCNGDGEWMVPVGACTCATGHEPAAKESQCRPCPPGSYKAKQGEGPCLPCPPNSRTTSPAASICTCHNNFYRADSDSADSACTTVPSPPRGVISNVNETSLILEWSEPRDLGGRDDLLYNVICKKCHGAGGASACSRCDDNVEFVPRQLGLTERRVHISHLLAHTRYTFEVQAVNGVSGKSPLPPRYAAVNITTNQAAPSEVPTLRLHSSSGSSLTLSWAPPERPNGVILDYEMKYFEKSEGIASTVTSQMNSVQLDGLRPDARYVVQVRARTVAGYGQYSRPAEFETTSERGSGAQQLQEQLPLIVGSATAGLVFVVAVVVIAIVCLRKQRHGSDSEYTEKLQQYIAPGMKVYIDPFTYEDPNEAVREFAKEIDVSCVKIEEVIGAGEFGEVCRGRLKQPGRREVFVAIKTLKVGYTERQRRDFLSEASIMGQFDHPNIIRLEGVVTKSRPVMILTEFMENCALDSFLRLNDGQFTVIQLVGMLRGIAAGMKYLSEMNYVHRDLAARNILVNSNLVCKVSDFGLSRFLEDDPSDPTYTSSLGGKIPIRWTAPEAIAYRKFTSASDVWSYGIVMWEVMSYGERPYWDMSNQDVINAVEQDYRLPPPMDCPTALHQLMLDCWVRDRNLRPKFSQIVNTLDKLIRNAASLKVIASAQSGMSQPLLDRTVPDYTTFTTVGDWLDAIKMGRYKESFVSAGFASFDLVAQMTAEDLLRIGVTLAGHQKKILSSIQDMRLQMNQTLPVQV
To be noted: at 0.1 µM.

Experiment [3] has as its target T2, Ephrin type-B receptor 3 (Homo sapiens). The settings on record: at 1 µM.
Experiment [4] concerns the target T3, Ephrin type-B receptor 4 (Homo sapiens) (UniProt P54760).
T3 sequence (whole entry): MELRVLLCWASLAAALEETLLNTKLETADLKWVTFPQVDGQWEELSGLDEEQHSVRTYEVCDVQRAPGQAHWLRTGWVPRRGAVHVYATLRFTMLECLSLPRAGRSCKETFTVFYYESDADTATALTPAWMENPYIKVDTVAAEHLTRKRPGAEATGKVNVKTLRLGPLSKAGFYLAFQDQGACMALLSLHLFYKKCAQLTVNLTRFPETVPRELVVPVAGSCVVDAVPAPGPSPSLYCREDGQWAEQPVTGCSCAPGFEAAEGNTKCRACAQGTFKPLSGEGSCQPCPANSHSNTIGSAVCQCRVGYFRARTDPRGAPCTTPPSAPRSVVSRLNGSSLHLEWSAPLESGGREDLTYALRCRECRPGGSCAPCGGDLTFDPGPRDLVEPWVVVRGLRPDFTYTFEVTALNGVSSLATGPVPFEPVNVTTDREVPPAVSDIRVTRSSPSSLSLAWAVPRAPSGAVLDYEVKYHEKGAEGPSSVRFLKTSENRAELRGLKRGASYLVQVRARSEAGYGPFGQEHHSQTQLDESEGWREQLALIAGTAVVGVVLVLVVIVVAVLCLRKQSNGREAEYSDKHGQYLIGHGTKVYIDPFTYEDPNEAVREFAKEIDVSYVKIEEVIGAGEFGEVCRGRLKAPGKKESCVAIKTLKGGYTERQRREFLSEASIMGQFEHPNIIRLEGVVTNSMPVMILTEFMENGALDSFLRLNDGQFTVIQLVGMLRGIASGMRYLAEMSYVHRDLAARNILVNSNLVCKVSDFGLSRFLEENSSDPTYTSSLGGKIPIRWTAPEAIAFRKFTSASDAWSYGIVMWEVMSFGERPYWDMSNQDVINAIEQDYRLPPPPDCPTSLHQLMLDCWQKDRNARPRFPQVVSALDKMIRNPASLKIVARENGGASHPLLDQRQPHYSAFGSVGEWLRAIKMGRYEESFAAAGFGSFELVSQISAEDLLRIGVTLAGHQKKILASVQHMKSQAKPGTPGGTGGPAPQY
The settings on record: at 0.1 µM.

For experiment [5], the target named is T3, Ephrin type-B receptor 4 (Homo sapiens). The settings on record: at 1 µM.
Experiment [6] concerns the target Receptor tyrosine-protein kinase erbB-2 (Homo sapiens) (UniProt P04626). To be noted: at 0.1 µM.
For experiment [7] the target is unchanged. The settings on record: at 1 µM.
In experiment [8] the target is Receptor tyrosine-protein kinase erbB-4 (Homo sapiens) (UniProt Q15303). The settings on record: at 0.1 µM.
Experiment [9] has the same target. To be noted: at 1 µM.
In experiment [10] the target is Tyrosine-protein kinase Fer (Homo sapiens) (UniProt P16591). The settings on record: at 0.1 µM.
Experiment [11] shares this target. The settings on record: at 1 µM.
In experiment [12] the target is Tyrosine-protein kinase Fes/Fps (Homo sapiens) (UniProt P07332). To be noted: at 0.1 µM.
The target is the same in experiment [13]. To be noted: at 1 µM.
Experiment [14] has as its target Fibroblast growth factor receptor 1 (Homo sapiens) (UniProt P11362). To be noted: at 0.1 µM.
For experiment [15] the target is unchanged. To be noted: at 1 µM.
Experiment [16] addresses Fibroblast growth factor receptor 2 (Homo sapiens) (UniProt P21802). The settings on record: at 0.1 µM.
For experiment [17] the target is unchanged. The settings on record: at 1 µM.
Experiment [18] addresses Fibroblast growth factor receptor 3 (Homo sapiens) (UniProt P22607). To be noted: at 0.1 µM.
For experiment [19] the target is unchanged. The settings on record: at 1 µM.
The target in experiment [20] is Fibroblast growth factor receptor 4 (Homo sapiens) (UniProt P22455). The settings on record: at 0.1 µM.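 Also: values are mean percent inhibition of FGFR4.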

SMILES strings stand for the structures.

A word on the inhibition: it is the drop in the measured response relative to a control, in per cent.

Chain of Fibroblast growth factor receptor 4 (Homo sapiens) (P22455 22-802 limits assumed): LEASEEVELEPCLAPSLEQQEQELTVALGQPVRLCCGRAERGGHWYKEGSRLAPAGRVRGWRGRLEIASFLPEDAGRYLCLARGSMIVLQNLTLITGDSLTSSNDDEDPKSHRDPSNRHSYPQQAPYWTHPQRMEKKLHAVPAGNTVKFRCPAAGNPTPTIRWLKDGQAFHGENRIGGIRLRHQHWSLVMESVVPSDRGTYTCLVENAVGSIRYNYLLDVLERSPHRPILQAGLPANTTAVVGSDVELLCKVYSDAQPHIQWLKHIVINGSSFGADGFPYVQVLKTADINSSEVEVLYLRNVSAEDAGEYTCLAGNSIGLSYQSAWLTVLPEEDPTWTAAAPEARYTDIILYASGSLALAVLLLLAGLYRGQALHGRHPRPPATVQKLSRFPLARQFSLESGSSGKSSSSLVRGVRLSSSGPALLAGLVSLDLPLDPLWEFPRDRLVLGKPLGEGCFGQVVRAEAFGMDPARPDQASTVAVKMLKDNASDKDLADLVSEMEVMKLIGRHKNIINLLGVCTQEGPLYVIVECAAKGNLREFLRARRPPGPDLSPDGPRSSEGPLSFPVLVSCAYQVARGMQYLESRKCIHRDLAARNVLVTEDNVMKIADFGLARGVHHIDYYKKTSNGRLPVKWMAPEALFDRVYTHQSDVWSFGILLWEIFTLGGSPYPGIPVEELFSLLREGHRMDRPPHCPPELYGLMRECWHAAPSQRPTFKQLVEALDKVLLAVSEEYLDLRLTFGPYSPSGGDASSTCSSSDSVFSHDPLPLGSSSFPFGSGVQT
Chain of Tyrosine-protein kinase Fes/Fps (Homo sapiens) (P07332 whole entry): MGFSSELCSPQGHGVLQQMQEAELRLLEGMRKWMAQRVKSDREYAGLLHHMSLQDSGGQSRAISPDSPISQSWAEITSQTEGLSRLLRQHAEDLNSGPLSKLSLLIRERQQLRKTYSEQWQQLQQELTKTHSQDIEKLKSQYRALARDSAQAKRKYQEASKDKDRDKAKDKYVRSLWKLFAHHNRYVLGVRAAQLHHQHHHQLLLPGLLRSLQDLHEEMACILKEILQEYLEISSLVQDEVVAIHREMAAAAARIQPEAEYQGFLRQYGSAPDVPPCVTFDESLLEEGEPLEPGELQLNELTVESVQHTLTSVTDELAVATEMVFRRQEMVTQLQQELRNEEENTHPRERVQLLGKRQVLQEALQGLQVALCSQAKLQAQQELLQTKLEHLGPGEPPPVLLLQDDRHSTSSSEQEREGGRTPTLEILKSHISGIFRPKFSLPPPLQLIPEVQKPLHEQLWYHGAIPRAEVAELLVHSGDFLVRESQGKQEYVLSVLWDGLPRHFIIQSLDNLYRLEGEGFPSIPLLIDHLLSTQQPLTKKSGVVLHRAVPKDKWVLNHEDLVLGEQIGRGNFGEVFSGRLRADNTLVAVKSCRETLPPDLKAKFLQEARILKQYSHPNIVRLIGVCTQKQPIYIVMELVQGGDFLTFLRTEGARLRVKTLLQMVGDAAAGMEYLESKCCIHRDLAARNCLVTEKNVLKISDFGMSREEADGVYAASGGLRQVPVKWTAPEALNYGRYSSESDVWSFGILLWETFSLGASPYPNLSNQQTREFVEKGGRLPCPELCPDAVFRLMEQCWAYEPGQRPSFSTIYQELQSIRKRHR
Chain of Receptor tyrosine-protein kinase erbB-4 (Homo sapiens) (Q15303 whole entry): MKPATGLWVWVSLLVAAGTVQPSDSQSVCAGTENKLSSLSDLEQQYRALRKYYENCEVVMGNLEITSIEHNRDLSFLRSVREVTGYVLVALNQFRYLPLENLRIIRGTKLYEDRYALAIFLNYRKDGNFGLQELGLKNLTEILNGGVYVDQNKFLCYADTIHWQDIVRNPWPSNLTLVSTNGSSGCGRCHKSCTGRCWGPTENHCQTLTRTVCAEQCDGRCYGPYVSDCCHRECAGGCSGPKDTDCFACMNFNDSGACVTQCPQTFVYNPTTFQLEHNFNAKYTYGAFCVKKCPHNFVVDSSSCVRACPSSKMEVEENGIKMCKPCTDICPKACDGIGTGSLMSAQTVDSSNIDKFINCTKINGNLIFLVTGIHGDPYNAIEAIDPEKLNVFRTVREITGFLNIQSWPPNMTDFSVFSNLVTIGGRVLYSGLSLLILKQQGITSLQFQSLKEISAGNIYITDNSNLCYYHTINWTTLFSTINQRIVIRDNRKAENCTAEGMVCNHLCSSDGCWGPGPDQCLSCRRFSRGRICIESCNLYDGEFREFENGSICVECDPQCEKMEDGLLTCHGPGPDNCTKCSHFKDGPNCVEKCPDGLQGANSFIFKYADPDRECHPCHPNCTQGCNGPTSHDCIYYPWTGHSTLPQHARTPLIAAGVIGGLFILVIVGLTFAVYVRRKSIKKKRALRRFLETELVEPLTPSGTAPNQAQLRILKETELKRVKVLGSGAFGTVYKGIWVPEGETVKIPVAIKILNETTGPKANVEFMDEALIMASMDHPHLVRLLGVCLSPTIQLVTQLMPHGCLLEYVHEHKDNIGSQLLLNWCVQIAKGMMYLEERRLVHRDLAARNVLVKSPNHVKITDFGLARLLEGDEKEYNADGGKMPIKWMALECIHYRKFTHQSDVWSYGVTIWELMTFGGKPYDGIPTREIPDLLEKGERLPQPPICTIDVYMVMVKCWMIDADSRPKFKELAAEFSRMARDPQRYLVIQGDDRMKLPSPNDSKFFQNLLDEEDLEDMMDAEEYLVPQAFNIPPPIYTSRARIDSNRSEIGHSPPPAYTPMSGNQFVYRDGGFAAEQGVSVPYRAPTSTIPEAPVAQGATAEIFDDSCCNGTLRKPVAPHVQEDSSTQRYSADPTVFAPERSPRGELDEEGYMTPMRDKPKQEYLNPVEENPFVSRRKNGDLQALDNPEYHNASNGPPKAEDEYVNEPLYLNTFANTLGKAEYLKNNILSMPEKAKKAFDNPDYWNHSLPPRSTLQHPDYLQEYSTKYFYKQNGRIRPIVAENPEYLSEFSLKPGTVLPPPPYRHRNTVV
Chain of Receptor tyrosine-protein kinase erbB-2 (Homo sapiens) (P04626 whole entry): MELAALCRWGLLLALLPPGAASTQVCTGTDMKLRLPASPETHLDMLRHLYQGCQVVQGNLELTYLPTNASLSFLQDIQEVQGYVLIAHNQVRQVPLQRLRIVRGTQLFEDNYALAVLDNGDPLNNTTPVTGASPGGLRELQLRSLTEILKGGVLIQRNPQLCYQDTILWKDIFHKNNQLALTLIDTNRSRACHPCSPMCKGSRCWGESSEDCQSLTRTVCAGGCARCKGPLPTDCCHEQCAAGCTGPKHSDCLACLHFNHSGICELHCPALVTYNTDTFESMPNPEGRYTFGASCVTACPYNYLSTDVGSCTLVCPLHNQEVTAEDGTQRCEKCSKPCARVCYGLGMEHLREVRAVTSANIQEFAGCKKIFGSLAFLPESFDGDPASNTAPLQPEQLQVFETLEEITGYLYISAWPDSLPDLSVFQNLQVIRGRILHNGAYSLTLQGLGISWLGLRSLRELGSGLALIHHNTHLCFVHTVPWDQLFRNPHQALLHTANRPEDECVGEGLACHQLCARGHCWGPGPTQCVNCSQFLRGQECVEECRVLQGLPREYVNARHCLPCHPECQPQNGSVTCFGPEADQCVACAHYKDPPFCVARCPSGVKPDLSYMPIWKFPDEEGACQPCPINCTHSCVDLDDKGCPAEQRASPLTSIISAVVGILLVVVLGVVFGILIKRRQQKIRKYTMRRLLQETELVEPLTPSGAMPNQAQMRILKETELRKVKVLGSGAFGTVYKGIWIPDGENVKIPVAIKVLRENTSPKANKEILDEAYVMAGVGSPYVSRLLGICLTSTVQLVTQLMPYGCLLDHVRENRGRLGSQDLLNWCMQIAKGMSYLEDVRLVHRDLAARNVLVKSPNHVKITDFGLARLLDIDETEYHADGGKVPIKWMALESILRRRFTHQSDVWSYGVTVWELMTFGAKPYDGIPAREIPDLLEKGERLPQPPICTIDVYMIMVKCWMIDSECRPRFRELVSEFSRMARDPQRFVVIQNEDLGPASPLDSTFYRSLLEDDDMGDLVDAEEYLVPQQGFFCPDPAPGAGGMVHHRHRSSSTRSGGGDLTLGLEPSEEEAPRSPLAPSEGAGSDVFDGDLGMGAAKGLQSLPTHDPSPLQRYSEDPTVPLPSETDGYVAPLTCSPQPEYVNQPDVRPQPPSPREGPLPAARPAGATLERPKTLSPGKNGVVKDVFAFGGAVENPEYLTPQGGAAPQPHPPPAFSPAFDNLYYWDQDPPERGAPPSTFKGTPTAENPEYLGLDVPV
Chain of Fibroblast growth factor receptor 3 (Homo sapiens) (P22607 23-806 limits assumed): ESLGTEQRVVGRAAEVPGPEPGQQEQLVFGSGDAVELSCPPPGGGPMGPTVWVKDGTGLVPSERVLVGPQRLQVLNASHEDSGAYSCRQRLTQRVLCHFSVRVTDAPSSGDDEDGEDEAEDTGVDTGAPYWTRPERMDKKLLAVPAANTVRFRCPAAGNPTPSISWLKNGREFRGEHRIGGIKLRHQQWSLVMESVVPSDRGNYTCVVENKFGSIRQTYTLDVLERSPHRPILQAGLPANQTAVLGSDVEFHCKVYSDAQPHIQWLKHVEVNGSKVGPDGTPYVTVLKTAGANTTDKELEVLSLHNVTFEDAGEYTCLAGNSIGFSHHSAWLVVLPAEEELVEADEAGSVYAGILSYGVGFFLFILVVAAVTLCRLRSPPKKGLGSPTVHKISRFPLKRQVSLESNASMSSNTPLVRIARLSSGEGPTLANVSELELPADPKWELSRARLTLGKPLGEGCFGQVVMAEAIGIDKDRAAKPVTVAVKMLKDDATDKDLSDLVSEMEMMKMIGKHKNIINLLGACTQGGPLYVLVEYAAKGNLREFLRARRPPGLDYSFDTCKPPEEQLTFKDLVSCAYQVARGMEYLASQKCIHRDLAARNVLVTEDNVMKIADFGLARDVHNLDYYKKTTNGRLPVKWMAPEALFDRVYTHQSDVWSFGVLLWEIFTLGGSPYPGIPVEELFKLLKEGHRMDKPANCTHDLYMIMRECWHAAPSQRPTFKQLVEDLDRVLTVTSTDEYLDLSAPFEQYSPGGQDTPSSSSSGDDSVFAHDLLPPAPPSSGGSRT

Take `CNC(=O)c1cc(-c2ccc(F)cc2)cc(-c2ccc(S(=O)(=O)N3CCCC3)cc2)c1N`: the inhibition worked out at 5.41% in experiment [1]; 0.26% in [2]; 3.7% in [3]; 1.99% in experiment [4]; 2.03% in experiment [5]; 2.24% in experiment [6]. For the same compound, the inhibition in experiment [7] was 7.8%; in experiment [8], 5.77%; in experiment [9] it was 10.4%; in experiment [10] it was 2.99%; in experiment [11], 2.21%; in experiment [12] it was 2.25%. The inhibition in [13] turned out to be 1.64%; in experiment [14] it was 3.72%; in experiment [15], 5.1%; in experiment [16], 9.77%; in experiment [17], 5.71%; in experiment [18], 4.56%. For the same compound, the inhibition in experiment [19] worked out at 3.99%; in experiment [20], 2.78%.

Turning to `Cc1ccc(O)cc1Nc1ccnc2cc(-c3ccccn3)ccc12`, the inhibition in [1] was 91.9%; in [2], 18.1%; in [3], 53.3%; in experiment [4], 87.3%; in [5], 95.1%; in experiment [6], 2.16%. The inhibition turned out to be 11.6% in experiment [7]; 35.1% in experiment [8]; 75.6% in experiment [9]; 5.39% in experiment [10]; 8.05% in [11]; 4.23% in [12]. Moreover, the inhibition in experiment [13] turned out to be 8.97%; in [14] it was 15.1%; in experiment [15], 46.6%; in [16], 12.8%; in experiment [17] it was 43.2%; in experiment [18], 8.93%. For the same compound, the results for the inhibition in [19] and in [20] were 25.8% and 9.41%, respectively.

`COc1ccc(-c2nn3ncccc3c2-c2ccnc(Nc3ccc4c(c3)OCCO4)n2)cc1`: the inhibition in experiment [1] is 35%; in [2], 1.77%; in [3], 6.41%; in experiment [4], -0.35%; in experiment [5] it was 15.6%; in experiment [6], 0.95%. In addition, the inhibition stood at 17.2% in experiment [7]; 55.9% in experiment [8]; 108% in experiment [9]; 1.56% in [10]; 11.8% in experiment [11]; 4.35% in experiment [12]. The inhibition is 7.51% in experiment [13]; -2.89% in experiment [14]; 11.2% in [15]; 3.13% in [16]; 22.1% in experiment [17]; 3.94% in [18]. The inhibition came out at 12.6% in [19] and 1.59% in experiment [20].

Consider `c1ccc(-c2nc3n(c2-c2ccc4c(c2)OCO4)CCC3)nc1`, for which the inhibition in experiment [1] is 3.77%; in experiment [2], 4.03%; in experiment [3], -0.67%; in experiment [4], 0.53%; in experiment [5] it was 1.11%; in experiment [6], 1.28%. For the same compound, the inhibition was -0.6% in experiment [7]; 3.67% in experiment [8]; 1.72% in experiment [9]; 2.91% in experiment [10]; 1.9% in experiment [11]; 0.9% in [12]. The inhibition is -0.41% in [13]; 0.69% in experiment [14]; 2.51% in experiment [15]; -0.68% in experiment [16]; 1.92% in [17]; 4.46% in [18]. The figures for the inhibition in experiment [19] and in experiment [20] were 1.25% and -1.29%, respectively.
